Cruzain noTriton: qHTS Assay for Promiscuous and Specific Inhibitors of Cruzain (without detergent); Cruzipain (Trypanosoma cruzi), P25779; Potency, µM, for the others: max response, negative = inhibition, hits mostly inhibitors; 200,000 tested, 2.3% active; purified cruzain, Z-FR-AMC fluorescence, no detergent;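 note: plate controls were enzyme without inhibitor for no effect and buffer without enzyme for full effect; nearly all actives have a fitted effect of over 40% in size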
Target sequence (P25779 123-467 limits assumed): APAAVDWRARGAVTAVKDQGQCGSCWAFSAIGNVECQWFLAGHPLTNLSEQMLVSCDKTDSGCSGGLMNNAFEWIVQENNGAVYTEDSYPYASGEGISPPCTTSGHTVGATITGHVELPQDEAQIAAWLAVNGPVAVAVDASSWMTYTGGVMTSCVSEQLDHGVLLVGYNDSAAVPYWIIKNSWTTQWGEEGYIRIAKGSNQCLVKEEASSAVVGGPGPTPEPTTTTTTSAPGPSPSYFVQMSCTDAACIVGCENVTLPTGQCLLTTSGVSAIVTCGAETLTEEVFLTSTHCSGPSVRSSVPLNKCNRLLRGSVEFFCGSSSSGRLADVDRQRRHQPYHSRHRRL
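Purified cruzain at 1.5 nM, pre-incubated 15 min with compound at room temperature in 100 mM sodium acetate pH 5.5, 5 mM DTT, 0.00005% Triton X-100. Reaction started with 2 uM Z-FR-AMC; AMC fluorescence increase over 60 s gives rate.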
Cruzain inh Det: qHTS Assay for Promiscuous and Specific Inhibitors of Cruzain (with detergent); Cruzipain (Trypanosoma cruzi), P25779; purified cruzain, Z-FR-AMC fluorescence, 0.01% Triton; Potency, µM, without a hit: max response, negative = inhibition, most hits filed as inhibitors; 200,000 tested, 0.43% active; AID 1478, 2009;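 note: plate controls were neutral wells for no effect and buffer without enzyme for full effect; nearly all actives have a fitted effect of over 40% in size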
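Purified cruzain (1.5 nM final) was preincubated with compounds for 15 min at room temperature in 100 mM sodium acetate pH 5.5, 5 mM DTT, 0.01% Triton X-100. Reaction started with 2 uM Z-FR-AMC; AMC fluorescence change over 60 s gave activity.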
An asterisk follows results filed as active; u = inconclusive; ! = not active in a repeat. An excerpt weighted towards active compounds, which were near 2.4% of everything screened. Calls come from the whole dose curve; as a rule, active = well fitted curve in the direction sought with a large enough effect; inconclusive = small, poorly fitted or top-dose-only effect, or another doubt; inactive = no such curve, though single readings can be large; an effect the other way counts as inactive or inconclusive. Potency is the fitted concentration of half-maximal effect.

SMILES | Cruzain noTriton | Cruzain inh Det
Cc1ccc(NC(=O)c2nnn(CC(=O)Nc3ccc(C)c(Cl)c3)c2N)c(C)c1 | 10µM* | 1%
Cc1ccc(NC(=O)c2ccc(=O)n(CC(=O)Nc3cc(C)cc(C)c3)n2)cc1 | 0% | 2%
CC1=C(C(=O)Nc2ccccc2)C(c2ccccc2C)n2ncc(C(=O)Nc3ccccc3)c2N1 (stereo not drawn) | -9% | -8%
COc1cc(Nc2nc(SCc3cccc(Cl)c3)nc3ccccc23)cc(OC)c1 | 20µM* | 0%
Cc1ccc(OCc2nc(-c3ccc(-n4cccc4)cc3)no2)cc1C | 25µM* | 4%
C#CCSc1nc(-c2cccs2)ccc1C#N | -7% | -8%
CC1CCN(c2nc3ccccc3nc2C(C#N)C(=O)NC2CCCCC2)CC1 (stereo not drawn) | 20µM* | -4%
COC1=C(OC)C(=O)C(C/C=C(\C)CC/C=C(\C)CC/C=C(\C)CC/C=C(\C)CC/C=C(\C)CC/C=C(\C)CC/C=C(\C)CC/C=C(\C)CC/C=C(\C)CCC=C(C)C)=C(C)C1=O | -3% | -1%
CC1CCN(c2ccc(/C=C(\C#N)c3nn(-c4ccccc4)c(N)c3C#N)cc2[N+](=O)[O-])CC1 | -11% | -3%
CCN(CC)CCSc1nnc2c3cc(F)ccc3n(CC)c2n1 | 25µM* | 25µM*
CC(C)[C@H](O)C1=CCCCC1=O | 0% | -1%
O=C(O)[C@@H]1[C@@H]2O[C@H]([C@@H](Br)[C@H]2Br)[C@H]1C(=O)O | 4% | 5%
O=C(COC(=O)c1ccc(Sc2ccccc2)c([N+](=O)[O-])c1)NC1CCCc2ccccc21 (stereo not drawn) | 13µM* | 2%
O=C(OCc1nc2ccccc2s1)c1cccs1 | -4% | 0%
COC(=O)c1c(NC(=O)Nc2ccc(Cl)cc2)sc(C)c1C | 25µM*! | 0%
COC(=O)[C@@]1(Cc2ccc(OC)cc2)[C@@H]2[C@@H](CC(=O)[C@H]2CC(=O)C(=O)N2CCCC2)CN1C(=O)c1ccccc1 | u | 1%
COc1cccc(NC(=O)Cn2c(=O)n(CCc3ccc(OC)c(OC)c3)c(=O)c3ccccc32)c1 | 5% | -6%
O=C(Cn1c(SCC(=O)Nc2ccc(F)cc2)nc2ccccc21)NCc1ccccc1Cl | -15% | 2%
Cc1cccc(Cc2cnc(NC(=O)CN3C(=O)/C(=C/c4ccccc4)SC3=S)s2)c1 | u | -5%
O=C1CCCc2[nH]nc(-c3cccnc3)c21 | -10% | 0%
Cc1nnc(S(=O)(=O)c2ccc(N=Nc3c(N)nc(N)nc3N)cc2)s1 | 7% | 0%
COC(=O)c1ccc(C2c3c(-c4ccc(Br)cc4)n[nH]c3C(=O)N2c2ccc(Cl)cc2)cc1 (stereo not drawn) | 16µM* | -1%
CCc1ccc2oc(-c3cc(NC(=O)c4cc(OC)c(OC)c(OC)c4)ccc3O)nc2c1 | 2% | -2%
COc1ccccc1NC(=O)C1=C(C)Nc2c(C(=O)Nc3ccc(F)cc3)cnn2C1c1ccc(Cl)cc1 (stereo not drawn) | u | -4%
O=C(Cc1ccc(S(=O)(=O)N2CCCCC2)s1)Nc1ccc(F)c(F)c1 | 1% | -9%
SMILES | Cruzain noTriton | Cruzain inh Det
Cc1ccc(OCCn2c(CCNC(=O)C(C)C)nc3ccccc32)cc1 | -9% | -6%
CCC1CCc2c(sc(NC(=O)C3c4ccccc4Oc4ccccc43)c2C(N)=O)C1 (stereo not drawn) | 25µM* | -1%
O=C(c1ccc(-c2ccc([N+](=O)[O-])cc2)o1)N1CCCCC1 | -5% | -7%
CCOC(=O)c1cnn(-c2ccc(C(=O)Nc3cc(OC)c(OC)c(OC)c3)cc2)c1N | -7% | 2%
CC(=O)N1CCC2(CCCN(c3ccc(-c4ccccc4)cc3)C2)CC1 | u | -5%
Cc1ccc(C(=O)N/N=C/c2cc(C)n(-c3ccc(Br)cc3)c2C)cc1[N+](=O)[O-] | 20µM* | 2%
O=C1c2ccccc2C(=O)N1Cc1ccc2c(c1)OCO2 | -10% | -2%
COc1cc(/C=N\NC(=O)c2ccc(C)nc2)ccc1OC(=O)c1ccco1 | -6% | -5%
Cc1cc(/C=N/Nc2ccc([N+](=O)[O-])cn2)c(C)n1-c1ccccc1 | 4µM* | -2%
Nc1[nH]c(=O)nc2c1ncn2[C@H]1O[C@@H](CO)[C@@H](O)[C@@H]1O | 4% | 5%
CNC(=O)C1CCN(Cc2cc3ccccc3n2Cc2cccc(C)c2)CC1 | 8% | 0%
CC1=CN2C(=N)/C(=C/c3ccco3)C(=O)N=C2S1 | -9% | -8%
O=C(Nc1cccc(F)c1)N1CC[C@@]2(CCCN(C(=O)c3cnccn3)C2)C1 | 8% | 3%
O=C(Cc1ccsc1)NCC(c1ccco1)N1CCCCC1 (stereo not drawn) | 9% | 1%
COc1c(C)c2c(c(O)c1CC=C(C)CCC(=O)OCCN1CCOCC1)C(=O)OC2 | -5% | 2%
C(=NC1CCCCC1)=NC1CCCCC1 | -4% | 3%
Cc1c(C(=O)Nc2ccc(F)cc2)oc2ccc(S(=O)(=O)N3CCCCCC3)cc12 | 32µM* | 0%
COc1cccc(NC(=O)C2CCCN2S(=O)(=O)c2ccc3nc(-c4ccccc4)[nH]c3c2)c1 (stereo not drawn) | 3% | 0%
Cc1cc(C)c(OCC(=O)N/N=C/c2ccc3c(c2)OCO3)c(C)c1 | 20µM* | 0%
O=C(Cn1c(=O)n(Cc2nc(-c3ccccc3)no2)c(=O)c2cc3c(cc21)OCO3)Nc1cccc(C(F)(F)F)c1 | 5µM* | 1%
CCC[C@@H]1C[C@@]1(CCC)[C@@H](NC(=O)Oc1ccccc1)c1ccc(C(=O)OC)cc1 | 2% | 0%
COc1cc(/C=C(\C#N)c2nc3ccccc3[nH]2)cc(Br)c1OCc1ccccc1 | u | -2%
COc1ccc(-c2cc3ccccc3oc2=O)cc1NC(=O)c1ccc([N+](=O)[O-])o1 | -22% | -4%
Cc1ccc(Nc2nc(-c3sc(NC(=O)c4ccc([N+](=O)[O-])cc4)nc3C)cs2)cc1 | 7.9µM* | 0%
N#C/C(=C\c1ccc(-c2ccccc2[N+](=O)[O-])o1)C(=O)Nc1nc(-c2cccs2)cs1 | 6.3µM* | -6%
SMILES | Cruzain noTriton | Cruzain inh Det
CCOc1ccc(N=c2oc3cc(O)ccc3cc2C(=O)NCC2CCCO2)cc1 (stereo not drawn) | 6.3µM* | 2%
Cc1ccc(C)c2sc(NC(=O)c3ccc(N4CCCCC4)c([N+](=O)[O-])c3)nc12 | 7.9µM* | 4%
CCc1ccc(CNc2ccc(O)cc2)cc1 | 32µM* | -21%
CCCc1nc(NCC2CCCO2)c2nnn(Cc3ccccc3)c2n1 (stereo not drawn) | 14% | -5%
CC[C@H](CO)NCCN[C@@H](CC)CO | -6% | 0%
CCOc1ccc(CCNC(=O)C2CCCN(c3nnc(C)c4c(C)n(-c5ccccc5)nc34)C2)cc1 (stereo not drawn) | -4% | -10%
CCOC(=O)c1ccc(NC(=O)CC2C(=O)N(c3ccccc3)C(=O)N2C2CCCCC2)cc1 (stereo not drawn) | -12% | -6%
Brc1ccc(Nc2c3c(nc4nncn24)CCC3)cc1 | 8% | -2%
